Source: PubChem BioAssay (Tox21)
Where “and” joins values, the source holds several entries; their conditions need not be identical. Equal values may be shown once. Results filed as inconclusive are left out. Where a structure was tested more than once in an assay, its records may differ in their call. Calls of active or inactive are those of the source. Unless noted, calls come from the whole dose curve; as a rule, active = well fitted curve in the direction sought with a large enough effect in the repeat runs; inconclusive = weak or mixed curves; inactive = no such curve, though single readings can be large; an effect the other way counts as inactive or inconclusive.

How the values were obtained:
[1] = qHTS RealTime-Glo MT Cell Viability Assay in HepG2 cells - 32 hour (AID 1224877); note: nearly all actives have a fitted effect of over 55% in size
Outline: (§1)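 HepG2 cells were seeded at 600 cells/well together with NanoLuc luciferase and a cell-permeant prosubstrate, preincubated 5 h at 37 C/5% CO2, then pin-dosed with compounds in DMSO. Nonlytic luminescence from viable cells was read at each time point.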

[2] = A CellTox Green Cytotoxicity Assay to monitor cytotoxicity in HepG2 cells - 24 hour (AID 1224878); note: nearly all actives have a fitted effect of over 45% in size; note: potency is the fitted concentration of half-maximal effect
Outline: (§2)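 Read-out is fluorescence of a cyanine dye excluded from live cells that stains DNA of dead HepG2 cells, with signal proportional to cytotoxicity. Plates were read at 0, 8, 16, 24, 32 and 40 h after compound addition.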

[3] = A CellTox Green Cytotoxicity Assay to monitor cytotoxicity in HepG2 cells - 40 hour (AID 1224879); note: nearly all actives have a fitted effect of over 40% in size; note: potency is the fitted concentration of half-maximal effect
Outline: as §2

[4] = qHTS RealTime-Glo MT Cell Viability Assay in HEK293 cells - 0 hour (AID 1224880); note: top concentration of the series differs between compounds; nearly all actives have a fitted effect of over 45% in size
Outline: (§3)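 Cells were seeded together with NanoLuc luciferase and a prosubstrate that viable cells reduce to a luciferase substrate. After a 5 h incubation at 37 C/5% CO2, compounds were added and luminescence was measured repeatedly during 40 h of treatment.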

[5] = A CellTox Green Cytotoxicity Assay to monitor cytotoxicity in HEK293 cells - 32 hour (AID 1224881); note: nearly all actives have a fitted effect of over 40% in size; note: potency is the fitted concentration of half-maximal effect
Outline: (§4)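 Nonlytic real-time cytotoxicity: HEK293 + CellTox Green reagent plated, 5 h preincubation, pintool compound addition (23 nL in DMSO), 37 C for 40 h, fluorescence measured at successive time points.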

[6] = A CellTox Green Cytotoxicity Assay to monitor cytotoxicity in HepG2 cells - 0 hour (AID 1224882); note: nearly all actives have a fitted effect of over 35% in size
Outline: as §2

[7] = A CellTox Green Cytotoxicity Assay to monitor cytotoxicity in HepG2 cells - 32 hour (AID 1224883); note: nearly all actives have a fitted effect of over 50% in size; note: potency is the fitted concentration of half-maximal effect
Outline: as §2

[8] = A CellTox Green Cytotoxicity Assay to monitor cytotoxicity in HEK293 cells - 8 hour (AID 1224884); note: nearly all actives have a fitted effect of over 35% in size
Outline: as §4

[9] = qHTS RealTime-Glo MT Cell Viability Assay in HepG2 cells - 16 hour (AID 1224885); note: nearly all actives have a fitted effect of over 50% in size
Outline: as §1

[10] = qHTS RealTime-Glo MT Cell Viability Assay in HEK293 cells - 24 hour (AID 1224886); note: nearly all actives have a fitted effect of over 50% in size; note: potency is the fitted concentration of half-maximal effect; for activity change, negative = cytotoxicity: top concentration of the series differs between compounds
Outline: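 HEK293 cells were seeded at 600 cells/well together with NanoLuc luciferase and cell-permeant prosubstrate, preincubated 5 h at 37 C/5% CO2, then given compound in DMSO by pintool. Luminescence from viable-cell prosubstrate reduction was read repeatedly over 40 h.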

[11] = qHTS RealTime-Glo MT Cell Viability Assay in HEK293 cells - 8 hour (AID 1224887); note: nearly all actives have a fitted effect of over 50% in size; note: potency is the fitted concentration of half-maximal effect; for activity change, negative = cytotoxicity: top concentration of the series differs between compounds
Outline: as §3

[12] = A CellTox Green Cytotoxicity Assay to monitor cytotoxicity in HEK293 cells - 16 hour (AID 1224888); note: nearly all actives have a fitted effect of over 35% in size
Outline: as §4

[13] = qHTS RealTime-Glo MT Cell Viability Assay in HepG2 cells - 0 hour (AID 1224889); note: nearly all actives have a fitted effect of over 50% in size
Outline: as §1

[14] = A CellTox Green Cytotoxicity Assay to monitor cytotoxicity in HepG2 cells - 8 hour (AID 1224890); note: nearly all actives have a fitted effect of over 45% in size; note: potency is the fitted concentration of half-maximal effect
Outline: as §2

[15] = qHTS assay to identify small molecule antagonists of the estrogen receptor alpha (ER-alpha) signaling pathway using the BG1 cell line in the presence of 0.1 nM 17-beta-estradiol - cell viability counter screen (AID 1259241); note: nearly all actives have a fitted effect of over 40% in size; note: potency is the fitted concentration of half-maximal effect
Outline: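 Cytotoxicity counter-screen: live-cell protease activity measured by fluorescence (30 min reagent step) in the same wells. Cells were VM7Luc4E2 with endogenous ER-alpha and ERE-driven luciferase, treated 22 hr at 37C alongside 0.1 nM 17beta-estradiol final.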

[16] = molecular target: Androgen receptor (Homo sapiens) (UniProt P10275); experiment: qHTS assay to identify small molecule antagonists of the androgen receptor (AR) signaling pathway using the MDA cell line in the presence of 0.5 nM R1881 (AID 1259243); note: nearly all actives have a fitted effect of over 50% in size
Androgen receptor (Homo sapiens), sequence (P10275 whole entry, looked up): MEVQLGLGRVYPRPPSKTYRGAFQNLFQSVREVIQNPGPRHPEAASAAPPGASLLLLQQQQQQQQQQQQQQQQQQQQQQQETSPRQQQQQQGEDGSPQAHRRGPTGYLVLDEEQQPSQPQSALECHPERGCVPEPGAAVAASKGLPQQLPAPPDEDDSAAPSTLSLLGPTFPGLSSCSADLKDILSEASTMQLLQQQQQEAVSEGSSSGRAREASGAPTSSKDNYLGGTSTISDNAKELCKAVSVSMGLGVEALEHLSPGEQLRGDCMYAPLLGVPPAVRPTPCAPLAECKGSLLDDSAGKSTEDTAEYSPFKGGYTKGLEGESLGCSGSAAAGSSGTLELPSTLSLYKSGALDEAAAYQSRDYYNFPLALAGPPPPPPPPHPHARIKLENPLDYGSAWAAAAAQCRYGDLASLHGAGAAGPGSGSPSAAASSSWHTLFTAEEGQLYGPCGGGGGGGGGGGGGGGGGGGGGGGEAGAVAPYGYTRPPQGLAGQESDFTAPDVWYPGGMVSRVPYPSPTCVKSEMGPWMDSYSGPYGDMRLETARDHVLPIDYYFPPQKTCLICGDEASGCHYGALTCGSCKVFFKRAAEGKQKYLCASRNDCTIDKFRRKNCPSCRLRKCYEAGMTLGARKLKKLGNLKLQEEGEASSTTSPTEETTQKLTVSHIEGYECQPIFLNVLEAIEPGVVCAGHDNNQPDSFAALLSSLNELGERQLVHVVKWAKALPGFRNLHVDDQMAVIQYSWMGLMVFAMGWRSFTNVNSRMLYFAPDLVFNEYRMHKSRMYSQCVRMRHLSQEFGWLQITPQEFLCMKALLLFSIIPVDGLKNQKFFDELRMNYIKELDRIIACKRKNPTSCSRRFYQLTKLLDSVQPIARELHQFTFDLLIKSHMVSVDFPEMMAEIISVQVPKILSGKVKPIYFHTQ
Outline: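 Luciferase luminescence is the read-out: compounds are tested for suppressing 0.5 nM R1881-driven MMTV reporter activity in MDA-kb2 cells after 16 hr at 37C.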

[17] = qHTS assay to identify small molecule HDAC inhibitors (AID 1259364); note: nearly all actives have a fitted effect of over 45% in size; note: potency is the fitted concentration of half-maximal effect; for activity change, negative = inhibition: top concentration of the series differs between compounds
Outline: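 Luminescence from a cell-permeant luminogenic class I/II HDAC substrate reports endogenous deacetylase activity in intact HCT-116 cells treated with compounds for 2 h.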

[18] = qHTS assay to identify small molecule antagonists of the androgen receptor (AR) signaling pathway using the MDA cell line in the presence of 0.5 nM R1881 - cell viability counter screen (AID 1259242); note: nearly all actives have a fitted effect of over 45% in size
Outline: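 Counter screen for cytotoxicity run in the same wells as the AR antagonist reporter screen: MDA-kb2 cells were treated 16 hr with test compounds and 0.5 nM R1881, then live-cell protease activity was measured by fluorescence.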

[19] = molecular target: Estrogen receptor (Homo sapiens) (UniProt P03372); experiment: qHTS assay to identify small molecule antagonists of the estrogen receptor alpha (ER-alpha) signaling pathway using the BG1 cell line in the presence of 0.1 nM 17-beta-estradiol (AID 1259244); note: nearly all actives have a fitted effect of over 50% in size
Estrogen receptor (Homo sapiens), sequence (P03372 whole entry, looked up): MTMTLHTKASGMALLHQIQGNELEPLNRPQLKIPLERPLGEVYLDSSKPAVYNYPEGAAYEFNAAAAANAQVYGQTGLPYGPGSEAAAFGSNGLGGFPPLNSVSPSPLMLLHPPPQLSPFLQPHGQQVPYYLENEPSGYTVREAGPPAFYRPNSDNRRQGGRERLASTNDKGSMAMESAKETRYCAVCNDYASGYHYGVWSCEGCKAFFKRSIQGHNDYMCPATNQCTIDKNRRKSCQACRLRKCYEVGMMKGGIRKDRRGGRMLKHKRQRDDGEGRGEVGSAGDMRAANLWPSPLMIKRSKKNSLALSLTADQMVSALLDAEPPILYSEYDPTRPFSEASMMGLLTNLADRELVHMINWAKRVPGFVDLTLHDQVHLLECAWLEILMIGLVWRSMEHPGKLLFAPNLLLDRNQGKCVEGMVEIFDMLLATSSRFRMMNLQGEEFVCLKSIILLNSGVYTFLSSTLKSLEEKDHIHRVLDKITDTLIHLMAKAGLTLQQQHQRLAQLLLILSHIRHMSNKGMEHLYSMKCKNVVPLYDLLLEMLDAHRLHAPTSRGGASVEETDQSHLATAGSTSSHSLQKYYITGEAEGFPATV
Outline: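 Cells: VM7Luc4E2, endogenous ER-alpha, 4x ERE-luc stable. Pre-culture 5 d, phenol red-free, charcoal-stripped FBS. Plated 24 h, compound + E2 0.1 nM final, 22 h 37C/5% CO2. Readout ONE-Glo luminescence.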

[20] = qHTS assay to identify small molecule phospholipidosis (PLD) inducers (AID 1259344; active = well fitted curve in the direction sought with a large enough effect; an effect the other way counts as inactive or inconclusive)
Outline: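 Phospholipidosis is scored by imaging LipidTOX-stained pits in HepG2 cells exposed to compound for 24 h at 37 C; pit counts and integrated intensities per well and per cell serve as outputs.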
% is set by controls: 0 for no effect and ±100 for the full control effect.

Nc1cc([N+](=O)[O-])ccc1O
active: Potency [15] 48.6 µM
inactive: outcome [1] | Potency [2] | Potency [3] | Potency [4] | Potency [5] | outcome [6] | Potency [7] | outcome [8] | outcome [9] | Potency [10] | Potency [11] | outcome [12] | Potency [13] | Potency [14] | Potency [16] | Potency [17]

CC1CCC2CC1C2(C)C (centres undefined)
inactive: outcome [1] | Potency [2] | Potency [3] | Potency [4] | Potency [5] | outcome [6] | Potency [7] | outcome [8] | outcome [9] | Potency [10] | Potency [11] | outcome [12] | Potency [13] | Potency [14] | Potency [15] | outcome [18] | Potency [17]

O=C(OCCOCCOC(=O)c1ccccc1)c1ccccc1
inactive: outcome [1] | Potency [2] | Potency [3] | Potency [4] | Potency [5] | outcome [6] | Potency [7] | outcome [8] | outcome [9] | outcome [12] | Potency [13] | Potency [14] | Potency [15] | outcome [18] | Potency [19] | Potency [17]

CSCCC=O
inactive: outcome [1] | Potency [2] | Potency [3] | Potency [4] | Potency [5] | outcome [6] | Potency [7] | outcome [8] | outcome [9] | Potency [10] | Potency [11] | outcome [12] | Potency [13] | Potency [14] | Potency [15] | outcome [18] | Potency [17]

O=c1[nH]c(=O)n([C@H]2CCCO2)cc1F
inactive: outcome [1] | Potency [2] | Potency [3] | Potency [4] | Potency [5] | outcome [6] | Potency [7] | outcome [8] | outcome [9] | Potency [10] | Potency [11] | outcome [12] | Potency [13] | Potency [14] | Potency [15] | outcome [18] | outcome [20] | Potency [17]

CN(C)CCC(c1ccccc1)c1ccccn1 (centres undefined)
inactive: outcome [1] | Potency [2] | Potency [3] | Potency [4] | Potency [5] | outcome [6] | Potency [7] | outcome [8] | outcome [9] | Potency [10] | Potency [11] | outcome [12] | Potency [13] | Potency [14] | Potency [15] | outcome [18] | outcome [20]

NNc1nncc2ccccc12
inactive: outcome [1] | Potency [2] | Potency [3] | Potency [4] | Potency [5] | outcome [6] | Potency [7] | outcome [8] | outcome [9] | activity change, negative = cytotoxicity [10] 2.63% [at 15.8 µM] | activity change, negative = cytotoxicity [11] 1.02% [at 15.8 µM] | outcome [12] | Potency [13] | Potency [14] | Potency [15] | outcome [18] | outcome [20] | activity change, negative = inhibition [17] -29.1% [at 19 µM]

COCCCOc1ccnc(CS(=O)c2nc3ccccc3[nH]2)c1C (centres undefined)
inactive: outcome [1] | Potency [2] | Potency [3] | Potency [4] | Potency [5] | outcome [6] | Potency [7] | outcome [8] | outcome [9] | outcome [12] | Potency [13] | Potency [14] | Potency [15] | outcome [18] | outcome [20]
30.5 µM (active) and inactive: Potency [17]
10.9 µM (active) and inactive: Potency [10]
19.4 µM (active) and inactive: Potency [11]

CN(C)CCOCCN(C)C
inactive: outcome [1] | Potency [4] | outcome [6] | outcome [8] | outcome [9] | Potency [10] | Potency [11] | outcome [12] | Potency [13] | Potency [15] | outcome [18] | Potency [17]
inactive and 49 µM (active): Potency [2] | Potency [3] | Potency [5] | Potency [7] | Potency [14]

Nc1ccccc1[N+](=O)[O-]
inactive: outcome [1] | Potency [2] | Potency [3] | Potency [4] | Potency [5] | outcome [6] | Potency [7] | outcome [8] | outcome [9] | Potency [10] | Potency [11] | outcome [12] | Potency [13] | Potency [14] | Potency [15] | outcome [18] | Potency [17]

ON=C1CCCCC1
inactive: outcome [1] | Potency [2] | Potency [3] | Potency [4] | Potency [5] | outcome [6] | Potency [7] | outcome [8] | outcome [9] | Potency [10] | Potency [11] | outcome [12] | Potency [13] | Potency [14] | Potency [15] | outcome [18] | Potency [17]
